Measurements as given in PubChem BioAssay (NCI).
Where “and” joins values, the source holds several entries; their conditions need not be identical. Equal values may be shown once. The panel holds about 83,000 compounds, 20% with a hit somewhere; the sample as a whole holds those more often.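 Activity criterion: percent growth below 10, measured after cells in 96-well plates were exposed to a single compound concentration for 48 hours.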 A number with no mark means an inactive call. Calls of active or inactive are those of the source.

What was measured:
Experiment in all cases: NCI-60 one-dose screen, 48 h (100 = growth as untreated, 0 = no growth, -100 = all killed)
Settings in all cases: 10 µM unless noted
[1] = tested on: DU-145 prostate
[2] = tested on: K-562 leukemia
[3] = tested on: MALME-3M melanoma
[4] = tested on: RXF 393 renal
[5] = tested on: SF-268 CNS
[6] = tested on: SF-295 CNS
[7] = tested on: SF-539 CNS
[8] = tested on: UACC-257 melanoma
[9] = tested on: M14 melanoma
[10] = tested on: HCT-15 colon
[11] = tested on: HT29 colon
[12] = tested on: SNB-75 CNS
[13] = tested on: SNB-19 CNS
[14] = tested on: U251 CNS
[15] = tested on: PC-3 prostate
[16] = tested on: SK-MEL-5 melanoma
[17] = tested on: LOX IMVI melanoma
[18] = tested on: SK-MEL-28 melanoma
[19] = tested on: UACC-62 melanoma
[20] = tested on: MDA-MB-231 breast

Row | SMILES | growth [1] | growth [2] | growth [3] | growth [4] | growth [5] | growth [6] | growth [7] | growth [8] [%] | growth [9] | growth [10] | growth [11] | growth [12] | growth [13] | growth [14] | growth [15] | growth [16] | growth [17] | growth [18] | growth [19] | growth [20]
1 | Cc1cc(N)ccc1N | 115% | 105% | 105% | 103% | 103% | 108% | 95.8% | 97.2 | 104% | 105% | 109% | 92.3% | 102% | 93.2% | 87.6% | 97.2% | 98.3% | 107% |  | 
2 | C=C1C(=O)OC2/C=C(\C)CC/C=C(/C)CC(OC(=O)/C(=C/CO)CO)C12 (stereo unspecified) |  |  |  |  |  |  |  |  |  |  |  |  |  |  |  |  |  |  | -89.6% [100 µM] (active) and -100% [100 µM] (active) | 
3 | COc1ccc(N)cc1N | 120% | 115% | 117% |  | 128% | 105% | 92.8% |  | 111% | 102% | 113% | 88.7% | 101% | 106% | 88.2% | 105% | 100% | 120% | 105% | 99%
4 | CCCCOC(N)=O | 109% | 102% |  |  | 104% | 105% | 109% | 110 | 97.5% | 101% | 107% | 88.6% | 98% | 106% | 108% | 99.6% | 104% | 112% |  | 109%
5 | CCOC(=O)C1C(c2ccco2)C2(C#N)C(=N)OC1(C)C2(C#N)C#N (stereo unspecified) |  |  |  |  |  |  |  |  |  |  |  |  |  |  |  |  |  |  | 62% [100 µM] and 20.8% [100 µM] | 
6 | CC1=C2[C@H]3OC(=O)[C@@H](C)[C@@H]3CC[C@@]2(C)C=CC1=O | 109% | 110% | 87.3% |  | 107% | 106% | 83.3% |  | 120% | 95.3% | 118% | 88.3% | 110% | 101% | 50.5% |  | 99.1% |  | 93% | 112%
7 | O=C1NC(=O)C(=C/C=C/c2ccccc2)C(=O)N1 |  | 8.24% (active) | -4.86% (active) | -91.5% (active) | 30% | 97.8% | 27.4% | 38.7 | -20.5% (active) | 8.86% (active) | -71.6% (active) | 24.3% | 53.8% | 7.65% (active) | 27.7% | 80.9% | -64.4% (active) | -34.7% (active) | -11.9% (active) | 3.87% (active)
8 | CCOC(=O)c1ccccc1C(=O)OCC | 118% |  | 102% | 121% | 110% | 83.5% | 107% | 91.3 | 103% | 93.8% | 102% | 83.3% | 105% | 99.9% | 113% | 110% | 97.9% | 114% | 91.4% | 93.3%
9 | NNC(=S)N/N=C(\C(=O)Nc1cccc(O)c1)C1C(=O)NC(=S)NC1=O |  |  |  |  |  |  |  |  |  |  |  |  |  |  |  |  |  |  | 90.4% [100 µM] and 91% [100 µM] | 
10 | CCCC[C@@H]1CCN2C[C@@H](O)[C@@H](O)[C@@H]2[C@H]1O |  |  |  |  |  |  |  |  |  |  |  |  |  |  |  |  |  |  | 111% [100 µM] and 89.9% [100 µM] | 
11 | COC12CC3C4=CCOC5CC(=O)N6c7ccccc7C1(CCN2C4)C6C53 (stereo unspecified) | 117% |  | 112% | 129% | 111% | 111% | 100% | 84 | 99.2% | 103% | 100% | 70.1% | 116% | 93.2% | 105% | 110% | 96.9% | 109% | 104% | 106%
12 | CNC(=O)CCl | 114% | 121% | 92.5% | 110% | 104% | 105% | 102% | 92.5 | 105% | 101% | 102% | 96% | 104% | 94.7% | 94.6% | 96.4% | 100% | 107% | 96.1% | 
13 | O=C(O)c1cc([N+](=O)[O-])cc([N+](=O)[O-])c1 | 109% | 116% | 109% |  | 97% | 101% | 104% | 61.8 | 95.9% |  | 96.6% | 86.8% | 105% | 91.8% |  | 98% | 97% | 106% | 105% | 120%
14 | CC(Oc1ccc(-c2ccccc2)cc1)C(=O)O (stereo unspecified) | 113% | 112% |  |  | 105% | 102% | 99.6% | 99.2 | 102% | 108% | 103% | 91.6% | 97% | 97.4% | 101% |  | 104% |  |  | 108%
15 | O=C(O)c1ccc(=O)[nH]c1 | 114% and 111% | 102% and 89.2% | 109% and 104% |  | 101% and 104% | 113% and 96.2% | 89.5% and 98.2% |  | 102% and 95.8% | 97.5% and 103% | 109% and 97.7% | 101% and 91.6% | 94.4% and 102% | 97.5% and 91% | 103% and 90.1% | 101% and 100% | 103% and 93.4% | 106% and 110% | 88.7% and 98.6% | 102% and 104%
16 | Cc1ccc(C(=O)O[C@H](C(=O)O)[C@H](OC(=O)c2ccc(C)cc2)C(=O)O)cc1 | 110% | 89.9% | 107% | 115% | 105% | 118% | 102% | 94 | 100% | 101% | 98% | 103% |  | 97.8% | 101% | 105% | 97% | 109% |  | 
